# High-throughput results deposited in PubChem by National Center for Advancing Translational Sciences (NCATS).
# Most compounds without a hit are left out; they make up all but 18% or so of the library.
# IL-1B inflam inh – inhibitors of inflammasome signaling (IL-1 beta secretion); AID 743279; activity change, % at 57.5 µM; THP-1 LPS/ATP IL-1B secretion, AlphaLISA, 16 h; stronger effect = lower value; 360,000 tested, 4.7% active; in the data active = activity change below about -50%; inconclusive = mostly about -30% to -49%; note: % is set by controls: 0 for no effect and ±100 for the full control effect
#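 Secreted IL-1B measured by AlphaLISA bead assay after 16 h compound exposure of THP-1 cells; compounds (final up to 57.5 uM) added 1 h before LPS (250 ng/mL) and ATP (1.25 mM) stimulation; lower signal means less secretion.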
# TDP1 block – inhibitors of human tyrosyl-DNA phosphodiesterase TDP1; 350,000 tested, 0.28% active; Potency, µM (series often up to 130 µM), without a hit: at the top dose activity change, negative = inhibition, usual class: inhibitors; AID 485290; recombinant TDP1, AlphaScreen DNA substrate cleavage; Q9NUW8; note: potency is the fitted concentration of half-maximal effect; % is set by controls: 0 for no effect and ±100 for the full control effect; nearly all actives have a fitted effect of over 40% in size
# Target sequence (Q9NUW8 whole entry, looked up): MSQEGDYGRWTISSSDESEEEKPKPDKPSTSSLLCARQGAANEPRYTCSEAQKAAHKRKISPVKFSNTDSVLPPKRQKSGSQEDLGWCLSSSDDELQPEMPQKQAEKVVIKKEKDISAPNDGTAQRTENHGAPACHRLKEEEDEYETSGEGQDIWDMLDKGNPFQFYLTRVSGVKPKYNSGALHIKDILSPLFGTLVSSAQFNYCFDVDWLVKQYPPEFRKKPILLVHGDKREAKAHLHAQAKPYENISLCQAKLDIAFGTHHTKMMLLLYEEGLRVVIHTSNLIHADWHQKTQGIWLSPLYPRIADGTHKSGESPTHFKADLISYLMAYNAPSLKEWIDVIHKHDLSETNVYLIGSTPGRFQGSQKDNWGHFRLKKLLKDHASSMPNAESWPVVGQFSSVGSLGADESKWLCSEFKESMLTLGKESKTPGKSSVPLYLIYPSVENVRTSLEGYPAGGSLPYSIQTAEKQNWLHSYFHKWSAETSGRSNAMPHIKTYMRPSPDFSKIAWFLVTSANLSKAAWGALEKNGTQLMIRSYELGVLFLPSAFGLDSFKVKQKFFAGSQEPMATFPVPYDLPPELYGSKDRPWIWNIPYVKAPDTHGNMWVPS
#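 Enzyme-compound mixtures sat 15 min at room temperature, followed by a 5 min reaction with 15 nM final substrate and 10 min with AlphaScreen beads. Recombinant human Tdp1 was used at 1 nM final.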
# DT40 TDP1 CPT – DT40-hTDP1 cell growth loss with CPT | chicken DT40 Tdp1-/-;hTDP1 cells + 20 nM CPT, ATP luminescence, 48 h | Potency, µM (series often up to 46.2 µM), inactives show at the top dose activity change, negative = growth inhibition, most hits filed as inhibitors | 420,000 tested, 12% active | AID 686979; note: potency is the fitted concentration of half-maximal effect; % is set by controls: 0 for no effect and ±100 for the full control effect; nearly all actives have a fitted effect of over 55% in size
#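 Chicken DT40 Tdp1-/- cells complemented with human TDP1, 400 cells/well, exposed to compounds plus 20 nM camptothecin for at least 48 h at 37 C; viability read as ATP content by CellTiter-Glo luminescence.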
# DT40 TDP1 no CPT – qHTS for Inhibitors of human tyrosyl-DNA phosphodiesterase 1 (TDP1): qHTS in cells in absence of CPT; DT40 Tdp1-/- hTDP1 cells, no CPT, ATP luminescence, 48 h; Potency, µM (highest dose often 46.2 µM), without a hit: at the highest dose activity change, negative = growth inhibition, most hits filed as inhibitors; 420,000 tested, 15% active; note: potency is the fitted concentration of half-maximal effect; % is set by controls: 0 for no effect and ±100 for the full control effect; nearly all actives have a fitted effect of over 55% in size
#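 Readout: luminescence from CellTiter-Glo after 30 min in the dark at RT. Cells: DT40 Tdp1-/- with stable hTDP1, 400/well. Exposure: compounds alone, ≥48 hr, 37 °C.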
# HepG2 viability – kills HepG2 cells in TGF-b inhibitor counter-screen. 410,000 tested, 0.76% active. Potency, µM (series often up to 46.1 µM), inactives show at the top dose activity change, negative = cytotoxicity, usual class: cytotoxic. AID 588856. HepG2 CAGA-GFP viability, ATP luminescence, 18 h; note: potency is the fitted concentration of half-maximal effect
#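 CellTiter-Glo luminescence gave cytotoxicity after 18 hours at 37 degrees C. The cells were HepG2 CAGA-GFP in 1% FBS DMEM, stimulated with 500 pg/mL TGF-beta after compound addition. %Activity was normalised to no-cell wells (complete cell-killing) and DMSO (no toxicity), and curves were fitted and classified.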
# TGFb SMAD3 inh – blocks TGF-b signaling; HepG2 CAGA-GFP TGF-b/SMAD3 reporter, GFP fluorescence, 18 h; TGF-beta stimulated, 500 pg/mL final; Potency, µM (top dose mostly 46.1 µM), for the others: at the highest dose activity, negative = inhibition, hits mostly inhibitors; 410,000 tested, 1.2% active; note: potency is the fitted concentration of half-maximal effect; % is set by controls: 0 for no effect and ±100 for the full control effect; nearly all actives have a fitted effect of over 65% in size
#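 Per well, imaged GFP fluorescence of HEPG2 CAGA-GFP cells gives the signal; cells get compound, then TGF-beta (500 pg/mL final), 18 h at 37 degrees C; %Activity versus -TGF-beta and +DMSO controls.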
# * = called active by the depositor; u = inconclusive; x = no result given; ! = not active in a repeat; [ ] = another dose, or the depositor's remark. Unless noted, calls come from the whole dose curve; as a rule, active = well fitted curve in the direction sought with a large enough effect; inconclusive = small, poorly fitted or top-dose-only effect, or another doubt; inactive = no such curve, though single readings can be large; an effect the other way counts as inactive or inconclusive.
SMILES,IL-1B inflam inh,TDP1 block,DT40 TDP1 CPT,DT40 TDP1 no CPT,HepG2 viability,TGFb SMAD3 inh
COc1ccccc1N1CCN(C(CNC(=O)c2ccc3c(c2)OCO3)c2cccnc2)CC1 (stereo not drawn),7,4%,u,u,-15%,-4%
CC1=NN(CCC#N)C(=O)/C1=C/c1ccc(N(C)C)cc1,-7,5%,9%,u,4%,-2%
C=C1CCN([C@@H](CC(C)C)C(=O)NCCC(C)C)S(=O)(=O)c2ccccc21,21,x,u,23µM*,-22%,-3%
OCc1ncccc1O,-5,-3%,-7%,3%,-1%,-23%
c1ccc(CCc2nn3c(Cn4cnc5ccccc54)nnc3s2)cc1,2,-3%,18µM*,18µM*,-14%,-7%
CCOC(=O)c1ccc(NC(=O)C2CCCO2)cc1 (stereo not drawn),u,1%,-18%,-11%,-2%,1%
CCN(CC)S(=O)(=O)c1ccc(Cl)c(NC(=O)c2cc(Cl)ccc2Cl)c1,-11,0%,u,u,-2%,-7%
COc1ccc(-c2noc(N3CCC(C(=O)Nc4ccccc4F)CC3)n2)cc1,21,x,-16%,-4%,-27%,-3%
CC(=O)Nc1ccc(S(=O)(=O)N(C)CC(=O)OCCOc2cccc(C)c2)cc1,-27,0%,-2%,-16%,-5%,13%
CCN1C(=O)[C@@H]2[C@H]3C(=CC[C@@H]2C1=O)C1(OCCCO1)[C@H]1O[C@@H]1[C@H]3O,x,-5%[21 µM],x,x,x,x
CCCCCOc1ccc(C2NC(=O)NC2=O)cc1 (stereo not drawn),3,2%,-23%,-16%,8%,7%
COc1ccc(CN2CCNC(=O)C2CC(=O)N(C)C2CCCCC2)cc1OC (stereo not drawn),-10,x,4%,11%,-2%,10%
COC(=O)CCC(=O)NC1CC(C)(C)Cc2c1cnn2-c1ccc(F)cc1 (stereo not drawn),26,0%,0.58µM*,u,2%,-3%
CCCCN1C(=O)c2[nH]nc(-c3ccccc3O)c2C1c1ccc(C(C)(C)C)cc1 (stereo not drawn),x,7%,21µM*,13µM*,-25%,-28%
CCOC(=O)c1c(C)[nH]c(C)c1S(=O)(=O)N(C)CC(=O)N1CCN(c2ccccc2OC)CC1,x,0%,18µM*,u,-41%,u
CCNC(=S)N/N=C(\C)c1cccc(OC)c1,5,8%,2%,11%,2%,-9%
O=C(NCC1CCCO1)C(C(=O)c1ccc(F)cc1)n1ccccc1=O (stereo not drawn),-8,-1%,u,23µM*,-19%,14%
Cc1ccccc1OCC(=O)Nc1nnc(S(=O)(=O)N(C)c2ccccc2)s1,x,4%,-2%,5%,0%,0%
Cn1c(=O)nc2n(Cc3ccccc3)c3cccc(Cl)c3cc-2c1=O,11,2%,u,29µM*,4%,-8%
CCN1C2=NCCCN2c2ccccc21,0,-4%,-5%,-18%,-7%,-8%
CC(=O)NCC(=O)NC1CCCc2c1cnn2-c1ccc(C(C)(C)C)cc1 (stereo not drawn),37,4%,-15%,4.1µM*,5%,17%
CCOC(=O)C1(CCCc2ccccc2)CCN(C(=O)c2cnc(C)cn2)CC1,-14,6%,26µM*,21µM*,-10%,-14%
CCCCn1nnnc1C1(C)CCC(=O)N1Cc1cc(OC)ccc1OC (stereo not drawn),0,x,-8%,-15%,x,x
Cc1cc(C)c2c(n1)SCC(=O)N2CC(=O)Nc1cccc(C)c1C,x,3%,u,-28%,-3%,u
COc1ccc(C(=O)NCC(c2cccnc2)N2CCN(c3ccccc3)CC2)cc1 (stereo not drawn),x,0%,u,16µM*,3%,-21%
SMILES,IL-1B inflam inh,TDP1 block,DT40 TDP1 CPT,DT40 TDP1 no CPT,HepG2 viability,TGFb SMAD3 inh
CCOC(=O)CCN1C(=O)[C@H]2[C@H]3[C@H](O)[C@H](O)C/C(=N/OC/C=C(\C)CCC=C(C)C)[C@H]3CC[C@@H]2C1=O,x,9%[21 µM],x,x,x,x
Cc1ccc(CCNC(=O)c2ccc3c(Cl)c4c(nc3c2)CCCC4)cc1,x,7%,u,18µM*,6%,-3%
CCOC(=O)c1cc(-c2ccc(C)cc2)n(CC(=O)Nc2ccc(OC)c(Cl)c2)c1C,x,-3%,18µM*,16µM*,-7%,2%
Clc1cccc(N2CCN(c3nc4ccccc4c4nc(-c5ccccc5)nn34)CC2)c1,x,-3%,-18%,-22%,-6%,0%
COc1ccc(CN2CCN(c3ncccn3)CC2)c(C)c1C,20,x,-29%,u,-33%,-21%
Cc1ccc(NC(=O)CN(C)C(C)C(=O)Nc2ccc(S(=O)(=O)N3CCCC3)cc2)cc1 (stereo not drawn),-16,x,18µM*,23µM*,-3%,2%
CC(C)(C)C(=O)Cn1c(=N)n(Cc2ccccc2)c2ccccc21,-27,9%,21µM*,15µM*,-39%,u
N#Cc1ccccc1S(=O)(=O)NC(=O)[C@H]1O[C@@H](n2cnc3c(N)ncnc32)[C@H](O)[C@@H]1O,0,x,u,13µM*,1%,0%
CC(Sc1nc2ccccc2c(=O)n1CC1CCCO1)C(=O)Nc1ccc(S(N)(=O)=O)cc1 (stereo not drawn),-7,x,-11%,-29%,-6%,-1%
Cc1cccc(NC(=O)c2ccc(F)c(S(=O)(=O)N3CCC4(CC3)OCCO4)c2)c1,-2,4%,u,u,-1%,0%
Cc1cc(C)cc(NC(=O)C2CCCCN2S(=O)(=O)c2ccccc2)c1 (stereo not drawn),-3,x,21µM*,13µM*,-18%,-5%
CCN(CC)CCCn1c2c(c(SCC(=O)Nc3cc(OC)cc(OC)c3)nc1=O)CCC2,u,x,u,18µM*,-82%,5%
CCCn1c(=S)[nH]c2cc(C(=O)N3CCCC(C(=O)OCC)C3)ccc2c1=O (stereo not drawn),-15,9%,15µM*,21µM*,-9%,-26%
CCCS(=O)(=O)NC(=O)C1(C)CCCN(C(=O)c2c(F)ccc(C)c2F)C1 (stereo not drawn),36,x,-2%,-7%,7%,14%
O=C(c1ccc(F)cc1)N1CCN(c2cc(N3CCCCC3)c(F)cc2[N+](=O)[O-])CC1,-83*,9%,u,u,4%,u
CCN(CC)S(=O)(=O)c1ccc2c(c1)nc(CCC(=O)Nc1ccc3c(c1)OCO3)n2CC,2,6%,-7%,-28%,-23%,-13%
